From PubChem BioAssay AID588742 (Southern Research Specialized Biocontainment Screening …, 2011)
Screen size: about 1,800 compounds; about 410 (23%) were called active. Only a sample is shown. Results with a measured potency or affinity are listed apart. Unmarked numbers belong to inactive results. How the calls were made is not given here.

Experiment: Vero cell cytotoxicity, cytotoxicity control for flavivirus capping enzyme inhibitors (AID 588742)
Details: Vero cells viability, cytotoxicity counter-screen; series mostly up to 40 µM; viability: at the top concentration

| SMILES | viability |
| --- | --- |
| COC/C=C/C1=CC2=CC(=O)C(C)(OC(=O)c3cnc4ccccc4n3)C(=O)C2=CN1C1CC1 (configuration not stated) | 93.5% |
| C=CCN1C=C2C(=O)C(C)(OC(=O)c3cnc4ccccc4n3)C(=O)C=C2C=C1/C=C/COC (configuration not stated) | 107% |
| CCc1ccccc1N1C(=O)C(Cl)=C(N2CCOCC2)C1=O | 89.8% |
| Cc1ccccc1N1C(=O)C(Cl)=C(N2CCOCC2)C1=O | 90.7% |
| Cc1ccc(Nc2cc(C)c(O)c(C)c2)cc1 | 92.6% |
| Cc1ccc(S(=O)(=O)Nc2nc3ccccc3nc2NCc2ccco2)cc1 | 105% |
| CC(C)C[C@H]1CN=C(Nc2ccccc2)N1CC(C)C | 96.1% |
| Cc1ccc(OCC(=O)c2ccc(Cl)s2)c([N+](=O)[O-])n1 | 95.8% |
| CCOc1ccc2c(c1)C(C)=CC(C)(C)N2C(=O)Nc1ccccc1 | 99.6% |
| CN1C(=O)/C(=C/c2cccc([N+](=O)[O-])c2)C(=O)N1c1ccccc1 | 99.7% |
| O=c1[nH]c(/C=C/c2cccc([N+](=O)[O-])c2)c([N+](=O)[O-])c(=O)[nH]1 | 103% |
| Cc1cc(C)cc(NC(=S)N(Cc2ccc(Cl)cc2)Cc2ccc(C(=O)O)cc2)c1 | 86.2% |
| CSC1=C(C#N)C(=O)NC(c2ccccc2O)S1 (configuration not stated) | 102% |
| Cc1ccc(OCc2ccc(C(=O)Nc3nccs3)o2)cc1C | 103% |
| CCn1c(C)[n+](CCCS(=O)(=O)[O-])c2cc(Cl)c(Cl)cc21 | 106% |
| O=S(=O)(O)c1cccc2cccc(Nc3ccccc3)c12 | 93.8% |
| COc1ccc(/C=C2/SC(=S)N(NS(=O)(=O)c3ccc(C)cc3)C2=O)cc1 | 96.9% |
| CCC(COC)Oc1cc(NCc2ccccc2)c2ncn(C(C)C)c2c1 (configuration not stated) | 85.8% |
| CCCCC1=CC2=C(c3ccco3)C(=O)C(C)(OC(=O)c3ccc(OC)cc3)C(=O)C2=CN1CC1CC1 (configuration not stated) | 83.4% |
| Cc1cc(SCC(=O)c2cccc([N+](=O)[O-])c2)nc(=O)[nH]1 | 97.7% |
| O=c1nc(/C=C/c2cc([N+](=O)[O-])ccc2Cl)cc(C(F)(F)F)[nH]1 | 103% [at 20 µM] |
| Cc1[nH]n(-c2ccccc2)c(=O)c1C(c1cccc([N+](=O)[O-])c1)c1c(C)[nH]n(-c2ccccc2)c1=O | 85.4% |
| Cc1ccc(S(=O)(=O)NN2C(=O)/C(=C/c3cccs3)SC2=S)cc1 | 98.3% |
| CC1=NN(c2ccccc2)C(=O)C1=Cc1ccccc1 | 104% |
| COc1cc(NC(=O)c2ccco2)c(OC)cc1NC(=O)CCC(=O)Nc1cc(C)ccc1C | 101% |
| COc1cc(/C=C2/SC(=S)N(CC(=O)O)C2=O)ccc1OCC(=O)Nc1ccc(C)c(C)c1 | 97.2% |
| CCOC(=O)/C(=C\c1cn(C)c2ccccc12)[N+](=O)[O-] | 95.5% |
